Experimental findings from PubChem BioAssay (NCI) are described below.

Holding throughout (experiment): NCI-60 one-dose screen, 48 h (100 = growth as untreated, 0 = no growth, -100 = all killed)
The subject of one experiment is EKVX NSCLC. The conditions noted are these: 10 µM unless noted.
The next experiment concerns UO-31 renal. Conditions: 10 µM unless noted.
Another experiment relates to TK-10 renal. The conditions noted are these: 10 µM unless noted.
A further experiment deals with ACHN renal. The conditions noted are these: 10 µM unless noted.
The subject of another experiment is CAKI-1 renal. Conditions: 10 µM unless noted.
A further experiment deals with A498 renal. Conditions: 10 µM unless noted.
Another experiment has as its system CCRF-CEM leukemia. The conditions noted are these: 10 µM unless noted.
For the next experiment, the system named is MOLT-4 leukemia. The conditions noted are these: 10 µM unless noted.
In a further experiment the test system is SR leukemia. Conditions: 10 µM unless noted.
The next experiment deals with RPMI-8226 leukemia. The conditions noted are these: 10 µM unless noted.
The next experiment has as its system OVCAR-8 ovarian. The conditions noted are these: 10 µM unless noted.
The subject of a further experiment is OVCAR-5 ovarian. Conditions: 10 µM unless noted.
A further experiment has as its system OVCAR-4 ovarian. Conditions: 10 µM unless noted.
The test system of a further experiment is SK-OV-3 ovarian. Conditions: 10 µM unless noted.
In the next experiment the test system is IGROV1 ovarian. Conditions: 10 µM unless noted.
Another experiment has as its system OVCAR-3 ovarian. The conditions noted are these: 10 µM unless noted.
The test system of a further experiment is HS 578T breast. The conditions noted are these: 10 µM.
The next experiment deals with NCI/ADR-RES ovarian. Conditions: 10 µM unless noted.
The subject of another experiment is SN12C renal. The conditions noted are these: 10 µM unless noted.

The panel holds about 83,000 compounds, 20% with a hit somewhere; the sample as a whole holds those more often.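 For each line, cells grew in 96-well plates with the test compound present at a single concentration for 48 hours.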 A number with no mark means an inactive call. The source made the active and inactive calls. Rule for the calls: active = growth percent below 10; inactive = the rest.

On to `Nc1nc2c(c3ncccc13)C(c1ccccc1)Cc1ncccc1-2` (centres undefined), for which the growth is 78.8% in the experiment on EKVX NSCLC; 61.1% in the experiment with UO-31 renal; 89.9% in the experiment on TK-10 renal; 84.4% with ACHN renal; 77.2% in the experiment on CAKI-1 renal; 78.2% in the experiment with A498 renal. Also, the growth is 72.3% in the experiment on CCRF-CEM leukemia; 65.8% with MOLT-4 leukemia; 40.7% in the experiment with SR leukemia; 87.4% in the experiment on RPMI-8226 leukemia; 93.5% in the experiment with OVCAR-8 ovarian; 92.8% in the experiment with OVCAR-5 ovarian. Further, the growth with OVCAR-4 ovarian was 94.1%; in the experiment on SK-OV-3 ovarian, 87.3%; in the experiment on IGROV1 ovarian, 63.3%; in the experiment on OVCAR-3 ovarian it was 62.2%; with HS 578T breast, 87.2%; in the experiment with NCI/ADR-RES ovarian, 67.7%.
In the case of `Cc1ccc2nc(CN(CCN(Cc3nc4ccc(C)cc4[nH]3)Cc3nc4ccc(C)cc4[nH]3)Cc3nc4ccc(C)cc4[nH]3)[nH]c2c1`, the growth in the experiment with EKVX NSCLC is -97.5% (active); in the experiment on SN12C renal, -96.7% (active); in the experiment on UO-31 renal it was -73.7% (active); with TK-10 renal, -80.9% (active); in the experiment with ACHN renal it was -99.2% (active); in the experiment with CCRF-CEM leukemia, -61.7% (active). Further, the growth with OVCAR-8 ovarian was -71.8% (active); in the experiment on OVCAR-5 ovarian, -67.8% (active); in the experiment on OVCAR-4 ovarian, -99.2% (active); with SK-OV-3 ovarian it was -94.6% (active); with IGROV1 ovarian, -95.2% (active); with OVCAR-3 ovarian, -94.4% (active). Besides, the figures for the growth in the experiment with HS 578T breast and in the experiment with NCI/ADR-RES ovarian were -74.1% (active) and -72.5% (active), respectively.
With `Cc1ccc(NC(=O)c2[nH]c(SCCN(C)C)nc2-c2ccc(F)cc2)cc1Nc1ccc2ncn(C)c(=O)c2c1`, the growth with EKVX NSCLC was 75.2%; with SN12C renal, 64.6%; in the experiment with UO-31 renal, 31.4%; in the experiment on ACHN renal, 69%; with CCRF-CEM leukemia, 61.6%; in the experiment with MOLT-4 leukemia it was 41.2%. For the same molecule, the growth with SR leukemia was -24.9% (active); in the experiment with RPMI-8226 leukemia, 40.8%; in the experiment on OVCAR-8 ovarian, 70%; in the experiment with OVCAR-5 ovarian, 42.6%; in the experiment on OVCAR-4 ovarian, 70.8%; with SK-OV-3 ovarian, 88.4%. Further, the growth is 78.9% in the experiment with OVCAR-3 ovarian, 60.6% with HS 578T breast and 93.2% in the experiment on NCI/ADR-RES ovarian.
Turning to `Cc1cc(O)ccc1C1=NN(c2ccc(S(N)(=O)=O)cc2)C(=O)CC1`, the growth with EKVX NSCLC was 52.6%; in the experiment on SN12C renal, 70.7%; in the experiment on UO-31 renal it was 65.4%; with TK-10 renal, 114%; in the experiment with ACHN renal, 77.6%; with CCRF-CEM leukemia, 46.2%. Further, the growth in the experiment on OVCAR-8 ovarian was 50.1%; in the experiment with OVCAR-5 ovarian it was 93%; with OVCAR-4 ovarian, 59.2%; in the experiment with SK-OV-3 ovarian it was 64.9%; in the experiment on IGROV1 ovarian it was -9.76% (active); in the experiment on HS 578T breast it was 18.8%. In the experiment with NCI/ADR-RES ovarian, the growth is 22.4%.
`CC(C)CC(NC(=O)OCC1c2ccccc2-c2ccccc21)C(=O)O` (centres undefined): the growth in the experiment on SN12C renal was 104%; in the experiment on UO-31 renal, 94.2%; in the experiment on TK-10 renal it was 109%; with ACHN renal, 112%; with CAKI-1 renal it was 86.6%; in the experiment with A498 renal, 95%. The growth in the experiment with CCRF-CEM leukemia is 98.7%; in the experiment on MOLT-4 leukemia, 96.2%; in the experiment on SR leukemia, 93.7%; in the experiment on RPMI-8226 leukemia, 101%; in the experiment with OVCAR-8 ovarian, 122%; in the experiment with OVCAR-5 ovarian, 101%. In addition, the growth with OVCAR-4 ovarian was 102%; with SK-OV-3 ovarian it was 95%; in the experiment with IGROV1 ovarian, 91%; with OVCAR-3 ovarian, 115%; with HS 578T breast it was 115%; with NCI/ADR-RES ovarian, 107%.
Regarding `C=CCn1c(C)nc2cc(Nc3nc(N4CCCC4)nc4nc[nH]c34)ccc21`, the growth in the experiment on SN12C renal was 36.8%; with UO-31 renal it was 61.2%; with TK-10 renal it was 11.8%; with ACHN renal it was 17.8%; with CAKI-1 renal, 89%; in the experiment on A498 renal it was 1.35% (active). Also, the growth is 83.9% in the experiment on CCRF-CEM leukemia; 89% in the experiment on MOLT-4 leukemia; -9.28% (active) in the experiment on SR leukemia; 29.9% with RPMI-8226 leukemia; 74.7% in the experiment with OVCAR-8 ovarian; 30.6% with OVCAR-5 ovarian. The growth with OVCAR-4 ovarian is -30.4% (active); in the experiment with SK-OV-3 ovarian it was 59%; with IGROV1 ovarian, 55.8%; with OVCAR-3 ovarian it was -11.3% (active); in the experiment with HS 578T breast it was -0.0485% (active); in the experiment with NCI/ADR-RES ovarian, 94.7%.
For the molecule `COc1ccc(C2CC(c3ccc(Nc4ccnc5cc(Cl)ccc45)cc3)=NN2c2ccccc2)cc1` (centres undefined), the growth was 91.9% in the experiment on SN12C renal; 93.9% in the experiment on UO-31 renal; 109% in the experiment with TK-10 renal; 97.2% in the experiment on ACHN renal; 85.1% in the experiment on CAKI-1 renal; 49.7% in the experiment on A498 renal. Further, the growth was 69.8% in the experiment on CCRF-CEM leukemia; 52.3% with MOLT-4 leukemia; 81% in the experiment on SR leukemia; 70.5% in the experiment on RPMI-8226 leukemia; 95.4% in the experiment with OVCAR-8 ovarian; 86.2% in the experiment on OVCAR-5 ovarian. For the same molecule, the growth in the experiment with OVCAR-4 ovarian was 163%; in the experiment on SK-OV-3 ovarian it was 108%; with IGROV1 ovarian, 113%; in the experiment with OVCAR-3 ovarian, 111%; with HS 578T breast it was 105%.
On to `O=C(N=Nc1c(Cl)c(O)c2ccccc2c1O)C(=O)Nc1cccc(C(F)(F)F)c1`, for which the growth in the experiment on SN12C renal was 13.2%; with UO-31 renal it was 38.7%; in the experiment on TK-10 renal it was 116%; with ACHN renal it was 58.4%; with CAKI-1 renal, 54.6%; in the experiment on A498 renal, 84.9%. Moreover, the growth with CCRF-CEM leukemia is 6.57% (active); in the experiment on MOLT-4 leukemia it was 35.2%; in the experiment on SR leukemia, 32.2%; with RPMI-8226 leukemia it was 76.9%; with OVCAR-8 ovarian, 83.6%; in the experiment on OVCAR-5 ovarian, 118%. Moreover, the growth in the experiment with OVCAR-4 ovarian is 66.9%; with SK-OV-3 ovarian, 89.6%; in the experiment on IGROV1 ovarian it was 39.3%; with OVCAR-3 ovarian, 24.7%; in the experiment with HS 578T breast, 83.8%; with NCI/ADR-RES ovarian, 71%.
Take `CCCCn1c(C)nc2cc(Nc3nc(Cl)nc4nc[nH]c34)ccc21`: the growth was 78.9% in the experiment on SN12C renal; 64.6% in the experiment with UO-31 renal; 73.5% in the experiment on TK-10 renal; 85.8% in the experiment on ACHN renal; 76.1% with CAKI-1 renal; 26% in the experiment on A498 renal. In addition, the growth is 78% in the experiment on CCRF-CEM leukemia; 64% with MOLT-4 leukemia; 66.7% with SR leukemia; 65.4% in the experiment on RPMI-8226 leukemia; 84.2% in the experiment with OVCAR-8 ovarian; 80.6% with OVCAR-5 ovarian. For the same molecule, the growth in the experiment with OVCAR-4 ovarian is 78.9%; with SK-OV-3 ovarian, 80%; in the experiment with IGROV1 ovarian, 70.7%; in the experiment on OVCAR-3 ovarian, 91.6%; in the experiment with HS 578T breast, 52.7%; in the experiment with NCI/ADR-RES ovarian it was 94%.
